# A selection: hits, their analogues and other compounds. The true share with any hit is near 2.5%.
# PKA-R1A activ: activators of PKA-R1A holoenzyme, primary screen, biochemical, fluorescence polarization, Cy5-IP20, bovine R1A, mouse PKAc | activation, % at 11.4 µM | hit rate 0.083% among 340,000 | cAMP-dependent protein kinase type I-alpha regulatory subunit (Bos taurus) + … | AID 504707, 2011 | PKA-R1A dissociation; scaled: DMSO 0%, 113 µM cGMP 100%;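 active = percent activation above the mean of all tested compounds plus 3 SD, cut at about 19% in these data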;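 note: higher means more PKAc released from R1A so a rise in polarization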
# PKA-R2B act: activators of PKA-R2B holoenzyme, primary screen, biochemical, fluorescence polarization, Cy5-IP20, human; PKA-R2B holoenzyme dissociation; R2B truncated from residue 108, S112A mutant; 0% DMSO only, 100% 113 µM cGMP; hit rate 0.079% among 340,000; AID 504700, 2011; activation, % at 11.4 µM;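 active = activation above a cutoff set at the mean over all compounds plus 3 SD, cut at about 18% in these data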;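 note: higher means more holoenzyme dissociation and a rise in polarization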
# TMEM16A inh: TMEM16A chloride channel inhibitors, primary screen, cell-based, HTS | Anoctamin-1 (Mus musculus), Q8BHY3 | HEK293 TMEM16A/YFP iodide influx fluorescence, ionomycin | normalized B-score (activity score, 25-100; higher = stronger inhibition) at 10 µM | hit rate 1.2% among 310,000 | AID 588511, 2011;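 active = ratio plate-corrected score three or more library SD toward inhibition, starting fluorescence score within five deviations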;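 note: score derived from kinetic fluorescence span divided by baseline fluorescence per well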
# CHT allo act: CHT positive allosteric modulators, primary screen, cell-based, membrane potential dye, choline EC20 | High affinity choline transporter 1 (Homo sapiens), Q9GZV3 | CHT-expressing cells; active compounds read high; LV-AA mutant CHT in HEK293 cells | B-score at 10 µM | hit rate 0.49% among 310,000;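 active = initial fluorescence not abnormally high and integrated response B-score, plate-corrected, over 3 SD above library mean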
# Target sequence (Q9GZV3 whole entry, looked up): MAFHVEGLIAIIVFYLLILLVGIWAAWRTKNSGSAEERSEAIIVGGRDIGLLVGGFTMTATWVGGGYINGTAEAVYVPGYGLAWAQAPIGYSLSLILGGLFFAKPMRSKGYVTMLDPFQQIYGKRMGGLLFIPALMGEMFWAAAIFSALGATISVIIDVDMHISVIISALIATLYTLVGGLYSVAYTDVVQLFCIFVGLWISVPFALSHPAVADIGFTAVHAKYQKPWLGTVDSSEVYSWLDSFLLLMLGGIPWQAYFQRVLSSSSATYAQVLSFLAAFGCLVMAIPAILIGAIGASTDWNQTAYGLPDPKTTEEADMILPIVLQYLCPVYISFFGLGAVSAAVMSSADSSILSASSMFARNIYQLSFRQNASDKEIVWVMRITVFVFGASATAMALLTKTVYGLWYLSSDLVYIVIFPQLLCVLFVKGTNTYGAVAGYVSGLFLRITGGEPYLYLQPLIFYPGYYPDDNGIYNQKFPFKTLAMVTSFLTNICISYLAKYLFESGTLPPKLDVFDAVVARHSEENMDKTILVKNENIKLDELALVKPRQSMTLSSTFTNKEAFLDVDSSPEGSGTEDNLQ
# ANO1 activ: TMEM16A chloride channel activators or potentiators, primary screen, cell-based, HTS | Anoctamin-1 (Mus musculus), Q8BHY3 | HEK293 TMEM16A/YFP-H148Q/I152L, iodide quench fluorescence; active compounds read low | B-score at 10 µM | hit rate 0.3% among 340,000 | AID 623877, 2012;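 active = fluorescence-ratio B-score plate-corrected deviation score at least 3 library SD below zero, with starting fluorescence score within 5 deviations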;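 note: channel opened by trigger with iodide after compound preincubation; score built on the fluorescence ratio of max minus min over baseline; more negative score means more quench and so TMEM16A activation or potentiation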
# CHT inh: inhibitors of human choline transporter CHT. High affinity choline transporter 1 (Homo sapiens), Q9GZV3. CHT-expressing cells, membrane potential dye, choline response; active compounds read low. B-score at 10 µM. hit rate 0.86% among 310,000;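 active = B-score over 3 SD under the library average, and starting fluorescence ratio not unusually high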;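 note: choline stimulus applied at its EC90 after an EC20 pre-addition; B-score computed on integrated fluorescence ratio after choline addition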
# Active calls of the source: *; i = inactive; / = no result given.
SMILES,PKA-R1A activ,PKA-R2B act,TMEM16A inh,CHT allo act,ANO1 activ,CHT inh
O=C(Cc1cccs1)N1CCN(S(=O)(=O)c2ccc(Cl)c(C(F)(F)F)c2)CC1,-10,-1,/,/,i,/
O=C(/C=C/Sc1ccc(C(F)(F)F)cn1)c1ccccc1,-9,-9,i,i,i,i
CN(C)Cc1c(O)ccc2ccccc12,-4,0,i,i,i,i
CN1OC[C@@H]2CN(C(=O)CCc3ccccc3)[C@H](c3cccc(-c4ccccc4)c3)C[C@@H]21,-3,6,/,/,i,/
COc1cccc(NC(=O)COc2ccc(Br)c(C)c2)c1,-3,2,i,i,i,i
Cc1c(Cl)sn(-c2ccc(Cl)cc2)c1=O,-2,-1,/,/,-14*,/
CCC1CCCCN1CCCNC(=O)Cn1cnc2sc(C)c(S(=O)(=O)N3CC(C)CC(C)C3)c2c1=O (centres undefined),8,0,i,i,i,i
CCOc1ccccc1NC(=O)CSc1nc2nc(-c3cccs3)cc(C(F)(F)F)c2c(=O)[nH]1,-7,-8,100*,i,i,i
O=C(c1ccco1)N1CCN(c2nc3ccccc3c(=O)n2-c2ccccc2)CC1,3,-6,i,i,i,i
N=c1c2c(-c3ccccc3)c(-c3ccccc3)n(Cc3ccco3)c2ncn1Cc1ccco1,5,6,100*,i,i,i
CN(C)CCN(C)Cc1c2ccccc2c(CN(C)CCN(C)C)c2ccccc12,-14,1,i,i,-5.5*,i
COc1ccc(NC2=C3CC(C)CC=C3N(c3ccc(OC)cc3)C2=O)cc1 (centres undefined),-1,-1,i,i,i,i
CC1(c2ccc(OC(F)F)cc2)NC(=O)N(CC(=O)Nc2ccc3[nH]c(=O)[nH]c3c2)C1=O (centres undefined),6,-7,i,i,i,i
Cn1cc(/C=C2\SC(=O)NC2=S)c2ccccc21,6,-12,i,i,-4.6*,i
Cc1cc(C)cc(-n2cccc2/C=C2/C(=N)N3C(=NC2=O)SN=C3S(C)(=O)=O)c1,1,6,100*,i,i,i
COc1ccc(OC)c(NC(=O)c2cccc(N3C(=O)C4C5C=CC(C6CC56)C4C3=O)c2)c1 (centres undefined),2,8,i,i,i,i
O=C(CCc1cn2ccccc2n1)NC1CCCc2c1cnn2-c1ccccc1F (centres undefined),-2,2,i,i,i,i
NC(=O)C1=C(c2ccccc2)c2ccccc2C1=O,3,0,/,/,-6.3*,/
COCCNC(=O)c1csc(Nc2cccc3ccccc23)n1,0,3,i,i,i,i
CC1=C(C)/C(=N\OS(=O)(=O)c2ccc(C)cc2)C=CC1=O,-3,9,25*,i,-4.8*,i
COC(=O)CCc1ccc(O)cc1,-11,-4,i,i,i,i
CCN1CCN(c2cc(C)c3cc(NC(=S)N4CCN(c5ccc(F)cc5)CC4)ccc3n2)CC1,-3,3,i,i,i,i
COc1ccc2ccccc2c1/C=N/NC(=S)NCCN1CCOCC1,-1,0,i,i,-29*,i
O=C(CSCC(=O)N1CCCCC1)Nc1nc(-c2cccs2)cs1,-2,0,25*,i,i,i
C=CCn1c(SCC(=O)OC)nc2sc3c(c2c1=O)CCN(C)C3,/,/,i,6.3*,/,i
O=C(O)c1ccccc1/C=N/NC(=S)NCc1ccccc1,-5,3,i,i,-12*,i
Cc1cc[n+](-c2[nH]c(=O)sc2/C=N/N=C(\[O-])c2ccccc2)cc1C,4,10,/,/,-5.6*,/
CCc1ccccc1OCc1nnc(N)s1,15,8,25*,i,i,i
Cn1nnc2ccccc2c1=O,-5,-6,i,i,i,i

# Screens deposited in PubChem BioAssay by several laboratories.
